# Inconclusive results are not listed. Activity calls are given as the source filed them. The call rests on the fitted dose curve; in most records, active means well fitted cell-killing curve with a large enough effect; inconclusive means small, poorly fitted or top-dose-only effect, or effect the other way; inactive means no such curve, though single readings can be large or run the other way. Starred links: 1 amine or outer side, 2 acyl side, 3 side chain; linkers in the order of their positions; H or OH if unused. Positions of bridges follow the written chain, without caps; N, C: chain ends. Non-standard residues stand in square brackets, D forms with d. Residues, ends and D or L forms follow the SMILES beside them. Chains are numbered I, II in the order given. Actinocin(9to1) = Cc1c2oc3c(C)ccc(C(=O)[*:1])c3nc-2c(C(=O)[*:2])c(N)c1=O; NMeV = CN[CH](C(=O)O)C(C)C; Sar = CNCC(=O)O
# Experiment: Quantitative High-Throughput drug screen in 47 multiple myeloma cell lines against the NCATS MIPE library collection: LP1_DSMZ cell viability assay (AID 1918982); further: nearly all actives have a fitted effect of over 35% in size
# Settings: LP1 myeloma viability, CellTiter-Glo ATP luminescence, 48 h; series mostly up to 45.8 µM
# Summary of the method: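 500 cells/well per myeloma line exposed to pinned MIPE 4.0 compounds for 48 h at 37 °C, 5% CO2. Viability read as ATP by CellTiter-Glo luminescence, normalised to DMSO-only (100%) and media-only (0%) wells.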
# Potency means the concentration at half of the fitted maximal effect.
row,SMILES,Potency
1,CCc1ccc(C(=O)Nc2cc(CN3CCN(C)CC3)cc(C(F)(F)F)c2)cc1C#Cc1cnc2ccnn2c1,16.6 µM (active)
2,C=CC[C@@H]1C=C(C)C[C@H](C)C[C@H](OC)[C@H]2O[C@@](O)(C(=O)C(=O)N3CCCC[C@H]3C(=O)O[C@H](C(C)=C[C@@H]3CC[C@H](O)[C@H](OC)C3)[C@@H](C)[C@@H](O)CC1=O)[C@@H](C)C[C@@H]2OC,3.32 µM (active)
3,CO[C@@H]1[C@@H](O)[C@H](O)[C@@H](n2c3c(Cl)cccc3c3c4c(c5c6cccc(Cl)c6[nH]c5c32)C(=O)NC4=O)O[C@@H]1CO,6.62 µM (active)
4,Cc1cc(O)c2c(c1)C(=O)c1cccc(O)c1C2=O,inactive
5,C[C@H](NC(=O)C(C#N)=Cc1cccc(Br)n1)c1ccccc1,5.9 µM (active)
6,Cn1cnc(=N)c2[nH]cnc21,0.166 µM (active)
7,CC(C)N1[N]C(=C2C=c3cc(O)ccc3=N2)c2c(N)ncnc21,0.0026 µM (active)
8,COc1cccc2c1C(=O)c1c(O)c3c(c(O)c1C2=O)C[C@@](O)(C(=O)CO)C[C@@H]3O[C@H]1C[C@H](N)[C@@H](O)[C@H](C)O1,1.87 µM (active)
9,COc1cc(C=CC(=O)CC(=O)C=Cc2ccc(O)c(OC)c2)ccc1O,30.3 µM (active)
10,CCC[C@H]1C[C@H](C(=O)N[C@@H]([C@@H]2O[C@@H](SC)[C@@H](O)[C@@H](O)[C@@H]2O)[C@H](C)Cl)N(C)C1,inactive
11,C=CC(=O)Nc1ccc2ncnc(Nc3ccc(OCc4cccc(F)c4)c(Cl)c3)c2c1,5.9 µM (active)
12,OCc1ccccc1O[C@@H]1O[C@H](CO)[C@H](O)[C@H](O)[C@H]1O,inactive
13,Cn1cc(C2=C(c3c4n(c5ccccc35)CCC(CN)C4)C(=O)NC2=O)c2ccccc21 (centres undefined),10.5 µM (active)
14,O=C(Nc1cccc(Nc2ncc(Br)c(NCCc3cnc[nH]3)n2)c1)N1CCCC1,20.9 µM (active)
15,C=CCNc1c(O)cc2c(O)c1C[C@@H](C)C[C@H](OC)[C@@H](O)[C@@H](C)C=C(C)[C@H](OC(N)=O)[C@@H](OC)C=CC=C(C)C(=O)N2,1.87 µM (active)
16,C[C@@H]1CC[C@@]2(OC1)OC1CC3C4CC=C5CC(O)CCC5(C)C4CCC3(C)C1[C@@H]2C (some centres undefined),inactive
17,CCS(=O)(=O)Nc1ccc2[nH]c(O)c(C(=Nc3ccc(CN4CCCCC4)cc3)c3ccccc3)c2c1,7.43 µM (active)
18,CCN(CC)CCNC(=O)c1c(C)[nH]c(C=C2C(=O)Nc3ccc(F)cc32)c1C,30.3 µM (active)
19,O=C1NC(=O)[C@@H](c2cn3c4c(cccc24)CCC3)[C@H]1c1c[nH]c2ccccc12,1.05 µM (active)
20,COC1=C2C[C@@H](C)C[C@H](OC)[C@@H](O)[C@@H](C)C=C(C)[C@H](OC(N)=O)[C@@H](OC)C=CC=C(C)C(=O)NC(=CC1=O)C2=O,1.18 µM (active)
21,NC(=NCCCCCCN=C(N)N=C(N)Nc1ccc(Cl)cc1)N=C(N)Nc1ccc(Cl)cc1,11.8 µM (active)
22,Nc1nc(N)c2nc(-c3cccc(O)c3)c(-c3cccc(O)c3)nc2n1,23.5 µM (active)
23,CC(C)C[C@H](NC(=O)[C@@H](NC(=O)c1cccc(-c2ccccc2)n1)[C@@H](C)O)B(O)O,0.0296 µM (active)
24,O=C1CSC(=O)N1C(CCc1ccncc1)COc1ccc(-c2cccc([N+](=O)[O-])c2)cc1 (centres undefined),5.9 µM (active)
25,C#C[C@]1(O)CC[C@@H]2[C@@H]3CCC4=CC(=O)CC[C@@H]4[C@H]3CC[C@@]21CC,inactive
26,CC(=O)O[C@@]12CO[C@H]1C[C@H](O)[C@@]1(C)C(=O)[C@H](O)C3=C(C)[C@@H](OC(=O)C(O)[C@@H](NC(=O)OC(C)(C)C)c4ccccc4)C[C@@](O)([C@@H](OC(=O)c4ccccc4)[C@@H]21)C3(C)C (some centres undefined),inactive
27,C[C@H](NCc1ccc(OCc2cccc(F)c2)cc1)C(N)=O,11.8 µM (active)
28,C[C@@]12C(=O)OC(=O)[C@@]1(C)C1CCC2O1,3.72 µM (active)
29,"Cc1c2oc3c(C)ccc(C(=O)NC4C(=O)NC(C(C)C)C(=O)N5CCCC5C(=O)N(C)CC(=O)N(C)C(C(C)C)C(=O)OC4C)c3nc-2c(C(=O)NC2C(=O)NC(C(C)C)C(=O)N3CCCC3C(=O)N(C)CC(=O)N(C)C(C(C)C)C(=O)OC2C)c(N)c1=O (centres undefined) (I: TVP[Sar][NMeV] / II: TVP[Sar][NMeV]; ester I:1-I:C, II:1-II:C; linker I:N-II:N via Actinocin(9to1); configuration not given here)",inactive
